Sampled rows, rich in hits. Any-hit rate of the full collection: about 12%.
Pf growth 48h – Primary qHTS for delayed death inhibitors of the malarial parasite plastid, 48 hour incubation | Potency, µM (titrated, usually from 28.7 µM), for the others: top-dose activity change, negative = inhibition, actives largely listed as inhibitors | 5.9% of 310,000 active | P. falciparum luciferase growth in erythrocytes, 48 h | AID 504832, 2011; also: % is scaled to controls: 0 for no effect and ±100 for the full control effect
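Firefly luciferase activity from engineered P. falciparum reports growth; inhibitors lower the luminescent signal. Cultures contained 2% hematocrit erythrocytes at 0.1% final parasitemia.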
AmpC inh no detg – qHTS Inhibitors of AmpC Beta-Lactamase (assay without detergent); P00811; Potency, µM (doses to about 57.1 µM), for inactives: at the top dose activity change, negative = inhibition, usual class: inhibitors; 0.52% of 330,000 active; AmpC nitrocefin hydrolysis, absorbance 480 nm, 0.0001% Triton;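 also: plate controls were no compound for no effect and no enzyme for full effect; nearly all actives have a fitted effect of over 20% in size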
Target sequence (P00811 whole entry, looked up): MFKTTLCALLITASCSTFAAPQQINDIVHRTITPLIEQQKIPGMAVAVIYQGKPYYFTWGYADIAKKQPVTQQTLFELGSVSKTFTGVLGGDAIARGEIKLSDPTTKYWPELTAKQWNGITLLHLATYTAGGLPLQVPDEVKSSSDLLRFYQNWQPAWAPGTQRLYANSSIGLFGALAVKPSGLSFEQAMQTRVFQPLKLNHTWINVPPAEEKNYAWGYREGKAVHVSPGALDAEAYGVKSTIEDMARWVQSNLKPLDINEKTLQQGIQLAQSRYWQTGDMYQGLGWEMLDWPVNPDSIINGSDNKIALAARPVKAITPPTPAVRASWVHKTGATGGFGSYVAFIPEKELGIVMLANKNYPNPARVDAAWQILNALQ
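20 mM phosphate pH 7.0 + 0.01% (detergent screen) or 0.0001% Triton X-100; 5.3 nM AmpC reagent; cpd preinc 15 min RT; nitrocefin (800 uM stock) to start; A480 q20 s × 4 min; Activity was normalised to no-enzyme and no-compound control wells.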
Pf growth 96h – Primary qHTS for delayed death inhibitors of the malarial parasite plastid, 96 hour incubation. P. falciparum luciferase reporter growth, 96 h. Potency, µM (top dose mostly 28.7 µM), for inactives: at the highest dose activity change, negative = inhibition, actives largely listed as inhibitors. 6.9% of 320,000 active. AID 504834, 2011; also: % is scaled to controls: 0 for no effect and ±100 for the full control effect
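Two-generation exposure (96 h) targets delayed-death phenotype. Reporter parasites carrying integrated firefly luciferase, in red cells at 2% hematocrit and 0.05% parasitemia final, kept at 37 C, 5% CO2; luminescence loss indicates inhibition.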
SARS PLpro yeast – qHTS of Yeast-based Assay for SARS-CoV PLP. AID 485353, 2010. S. cerevisiae expressing SARS-CoV PLpro, growth rescue. 0.19% of 330,000 active. Potency, µM (top dose mostly 32.9 µM), for inactives: at the highest dose activity, positive = growth rescue, hits mostly activators; calls by dose curve; also: 0% is about no effect; nearly all actives have a fitted effect of over 55% in size
AmpC inh detg – qHTS Inhibitors of AmpC Beta-Lactamase (assay with detergent) | P00811 | AmpC hydrolysis of nitrocefin, absorbance 480 nm, 0.01% Triton | Potency, µM (series often up to 114 µM), without a hit: top-dose activity change, negative = inhibition, hits mostly inhibitors | 0.041% of 370,000 active | AID 485294, 2010;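 also: 0% = no-compound wells and -100% = no-enzyme wells; nearly all actives have a fitted effect of over 25% in size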
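20 mM phosphate pH 7.0 + 0.01% (detergent screen) or 0.0001% Triton X-100; 5.3 nM AmpC reagent; cpd preinc 15 min RT; nitrocefin (800 uM stock) to start; A480 q20 s × 4 min; Activity was normalised to no-enzyme and no-compound control wells.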
Sm TGR inh – qHTS Assay for the Inhibitors of Schistosoma Mansoni Peroxiredoxins | Schistosoma mansoni thioredoxin glutathione reductase (TGR), Q962Y6 | purified TGR, DTNB reduction, TNB absorbance 405 nm | Potency, µM (top dose mostly 114 µM), for the others: at the top dose activity change, negative = inhibition, actives largely listed as inhibitors | 3% of 360,000 active | AID 485364, 2010; also: % is scaled to controls: 0 for no effect and ±100 for the full control effect; nearly all actives have a fitted effect of over 60% in size
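First, TGR (20 nM dispensed) and NADPH were mixed with compound. Second, a 15 min room-temperature incubation followed. Third, further NADPH and then DTNB were added to start the reaction. Finally, TNB absorbance was monitored kinetically.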
* marks the source's active call; other numbers are inactive results; u = inconclusive; x = no result given; [ ] = dose if it differs, or a comment. Unless noted, calls follow the shape of the dose curve; as a rule, active = well fitted curve in the direction sought with a large enough effect; inconclusive = small, poorly fitted or top-dose-only effect, or another doubt; inactive = no such curve, though single readings can be large; an effect the other way counts as inactive or inconclusive. Potency is read from the fitted curve at half-maximal effect.

SMILES	Pf growth 48h	AmpC inh no detg	Pf growth 96h	SARS PLpro yeast	AmpC inh detg	Sm TGR inh
CCN(CC)c1ccc(NC(=O)C2CCCN(S(=O)(=O)c3cnc[nH]3)C2)c(C)c1 (centres undefined)	x	-2.4%	2.5%	-1.6%	u	-1.6%
Cc1cccc2sc(NC(=O)C3CCCN(S(=O)(=O)c4cccc5nonc45)C3)nc12 (centres undefined)	11.7µM*	-37.2%	u	-10.7%	-7.2%	-15.4%
Cc1cc(N2CCCC2)nc2ccc(NC(=S)NCCCN3CCC(C)CC3)cc12	u	-8.5%	-23.9%	-0.4%	9.1%	-32.8%
CCOC(=O)CN1N=C(c2ccc(C)cc2)CCC1=O	30.0%	-6.7%	u	1.6%	-1.7%	8.2%
CN(C)S(=O)(=O)c1ccc(S(=O)(=O)N(CC(=O)Nc2ccccc2)Cc2ccco2)cc1	4.4%	-15.5%	31.8%	3.7%	u	4.0%
CCN(CC)CC#CCC(O)(c1ccccc1)C1CCCCC1 (centres undefined)	14.5%	3.4%	177.2%	-1.3%	-0.2%	-2.0%
Cc1ccc(S(=O)(=O)N2CC2(C)CCl)cc1 (centres undefined)	-12.9%	-22.9%	u	0.0%	4.2%	50.1µM*
O=C(OCn1ncc(Cl)c(Cl)c1=O)c1ccccc1Cl	-0.1%	-19.7%	5.5%	-31.1%	u	7.08µM*
CCOC(=O)C1CCN(c2c(C(=O)c3ccc(OCC)cc3)cnc3ccc(OC)cc23)CC1	x	x	x	x	0.1%	-5.2%
COc1ccc2[nH]c(C)c(C(=O)CN(C)C)c2c1	u	2.1%	u	-1.6%	-12.6%	39.8µM*
CCN(CC)S(=O)(=O)c1ccc(S(=O)(=O)N(CC(=O)Nc2ccccc2)Cc2ccco2)cc1	-12.6%	-44.5%	27.6%	13.5%	-0.6%	28.2µM*
COc1cc(CN2CCN(Cc3ccc(C)cc3)C(CCO)C2)cc(OC)c1O (centres undefined)	-0.1%	75.0%	-17.0%	-0.3%	8.1%	6.31µM*
COc1cccc(C2N(c3ccccc3)CCN2c2ccccc2)c1OC	u	-50.6%	8.6%	0.4%	0.1%	x
C(=N\Nc1nc(-c2ccccn2)nc2ccccc12)/c1ccccc1	4.65µM*	-11.6%	2.08µM*	-1.3%	5.9%	18.2%
CCCSCCCNC(=O)C1CCN(c2nn3cc(-c4ccc(F)cc4)nc3s2)CC1	x	x	x	x	-1.1%	1.5%
COc1cccc(N2CCN(CC(=O)c3c(C)[nH]c4ccccc34)CC2)c1	x	28.7%	u	11.3%	-2.7%	-19.9%
CCCOP(=O)(c1ccc(N(C)C)cc1)C(O)c1ccc(Cl)cc1Cl (centres undefined)	7.38µM*	109.2%	13.1µM*	-4.3%	1.8%	-0.6%
O=[N+]([O-])c1cccc(/C=N/Nc2nc(C(Cl)(Cl)Cl)nc3ccccc23)c1	1.04µM*	-15.8%	u	9.5%	-12.6%	-3.3%
CCN1C=C(Cc2ccc(OC)cc2)C2=C(C1)C(c1ccc(OC)cc1)C(C#N)=C(N)O2 (centres undefined)	u	53.7%	u	-0.2%	1.2%	35.5µM*
Cc1cc(C)c(OCCOCCn2c(-c3ccc(Cl)cc3)nc3ccccc3c2=O)c(C)c1	x	x	x	x	1.3%	7.4%
CC1OC(OC2CCC3(C)C(CCC4C3CC(O)C3(C)C(C5=CC(=O)OC5)CCC43O)C2)CC(O)C1OC1CC(O)C(OC2CC(O)C(OC3OC(CO)C(O)C(O)C3O)C(C)O2)C(C)O1 (centres undefined)	-17.0%	x	u	x	x	x
COc1ccc(-c2nc(CS(=O)(=O)CC(=O)NC3CCCCC3C)c(C)o2)cc1 (centres undefined)	7.4%	21.8%	35.4%	0.3%	u	u
Cc1ccc(-c2ccc(S(=O)(=O)N3CCCC3)cc2)cc1	-14.5%[5.75 µM]	-10.7%	31.1%	-0.6%	-9.5%	6.9%
CC[C@H]1CN2CCC1C[C@H]2[C@H](O)c1ccnc2ccc(OC)cc12 (some centres undefined)	0.0928µM*	-27.4%	0.0522µM*	x	-8.7%	1.6%
CN(Cc1ccccc1F)c1nc(-c2cccs2)nc2ccccc12	9.28µM*	4.7%	-4.3%	-52.2%	-8.4%	0.9%
SMILES	Pf growth 48h	AmpC inh no detg	Pf growth 96h	SARS PLpro yeast	AmpC inh detg	Sm TGR inh
Cn1nc(C(C)(C)C)cc1C(=O)Sc1cccc(Br)c1	14.6%	-16.0%	14.8%	-9.0%	3.7%	12.6µM*
CCCCCC(=O)Cc1cc(O)cc2c1C(=O)Oc1cc(O)c(C(=O)O)c(CCCCC)c1O2	-4.5%	-44.8%	u	1.4%	-1.5%	35.5µM*
COc1cc(C(=O)NC2CCCNC2)cc(OC)c1OC (centres undefined)	x	-5.3%	x	8.7%	-1.7%	35.5µM*
Cc1ccc(C(O)P(=O)(OCCC(C)C)c2ccc(N(C)C)cc2)cc1 (centres undefined)	11.7µM*	80.4%	u	-0.1%	-2.0%	0.4%
O=S(=O)(NCC(c1ccco1)S(=O)(=O)c1ccccc1)c1cc(F)ccc1F (centres undefined)	x	x	x	x	-0.8%	7.08µM*
COc1cc(C(=O)NC2CCN(CC(=O)NC3CCCCC3C)CC2)cc(OC)c1OC (centres undefined)	-15.9%	28.4%	u	-7.0%	-8.1%	-1.0%
Cc1cc(N/N=C/c2ccncc2)nc2ccccc12	u	-9.5%[2.29 µM]	u	-2.0%	0.5%	-0.7%
O=C(OCn1ncc(Cl)c(Cl)c1=O)c1ccc(F)cc1	u	-14.3%	u	-29.7%	-13.3%	7.08µM*
CCOc1ccc(-n2c(=O)c3c4c(sc3n(Cc3cccc(Cl)c3)c2=O)CCCC4)cc1	x	x	x	x	7.8%	0.5%
O=C(c1cccc(S(=O)(=O)N2CCc3ccccc32)c1)N1CCN(c2ccccn2)CC1	-4.9%	74.6%	u	1.8%	-2.2%	8.9%
O=[N+]([O-])c1cccc(/C=N/Nc2nccnc2Cl)c1	169.2%	-9.3%	86.4%	-9.4%	-3.2%	9.0%
COCCOC(=O)c1[nH]c2c(c1C)C(=O)C(C(=O)OC)C(C)C2 (centres undefined)	x	-10.5%	u	-9.4%	-7.4%	0.0%
COC(=O)CN(n1cnnc1)S(=O)(=O)c1ccccc1	8.6%	-18.6%	11.7µM*	8.5%	10.3%	0.8%
CCOc1ccc(CN2CCN(Cc3cnc(-c4ccccc4)s3)CC2CCO)cc1 (centres undefined)	u	258.6%	u	0.3%	5.3%	x
CC(OC(=O)c1nc(Cl)ccc1Cl)C(=O)Nc1ccccc1F (centres undefined)	53.9%	-17.5%	56.5%	-2.4%	u	6.9%
Cc1ccc(NC(=O)C2CCCN(S(=O)(=O)c3cccc4nonc34)C2)cc1 (centres undefined)	21.3%	-26.7%	2.62µM*	0.4%	-5.1%	-9.8%
Cc1ccc(NS(=O)(=O)c2c(C)[nH]c(=O)[nH]c2=O)c(C)c1	8.5%	1.0%	27.3%	0.4%	-4.0%	-11.8%

Screening data (PubChem)
